Out of some 200,000 compounds screened, about 65 (0.03%) were called active. This excerpt belongs to a sample that is enriched for actives. A number with no mark means an inactive call.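 How the source made its calls: active means over 50% inhibition of tissue-nonspecific alkaline phosphatase at 20 µM in the single-dose screen; inactive means the rest.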

Data on 108 molecules can be found in PubChem BioAssay AID1135 (Sanford-Burnham Center for Chemical Genomics, 2008).

The assay deals with Alkaline phosphatase, tissue-nonspecific isozyme (Homo sapiens) (UniProt P05186). The assay is described as follows: human TNAP enzyme inhibitors, primary screen, biochemical, luminescent, high phosphate acceptor level, uHTS (AID 1135).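 Further: plate controls were DMSO wells for no effect and EDTA-quenched wells as full inhibition for full effect.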 To be noted: purified TNAP, CDP-star luminescence, 1 M DEA; at 20 µM; active compounds read high.
Alkaline phosphatase, tissue-nonspecific isozyme (Homo sapiens), sequence (P05186 whole entry, looked up): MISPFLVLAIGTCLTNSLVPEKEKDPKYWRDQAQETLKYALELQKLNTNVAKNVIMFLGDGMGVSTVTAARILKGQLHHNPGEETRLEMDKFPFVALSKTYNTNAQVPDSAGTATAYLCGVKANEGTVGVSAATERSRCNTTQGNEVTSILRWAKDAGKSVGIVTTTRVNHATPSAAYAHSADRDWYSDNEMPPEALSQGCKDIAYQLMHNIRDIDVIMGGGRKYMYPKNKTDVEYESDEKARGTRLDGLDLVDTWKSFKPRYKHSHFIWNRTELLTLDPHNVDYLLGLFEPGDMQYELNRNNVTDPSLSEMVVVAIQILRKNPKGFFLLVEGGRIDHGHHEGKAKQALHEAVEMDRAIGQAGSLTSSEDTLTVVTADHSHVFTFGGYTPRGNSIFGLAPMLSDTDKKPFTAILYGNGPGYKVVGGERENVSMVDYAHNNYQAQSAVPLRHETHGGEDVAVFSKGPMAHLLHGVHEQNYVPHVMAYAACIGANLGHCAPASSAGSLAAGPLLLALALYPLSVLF
`COc1ccc(OC)c(S(=O)(=O)Nc2cccc(-c3ccc4nncn4n3)c2)c1`: the inhibition is -3.7%. Next, `Cc1nc2ccccc2nc(C)c1=NOCc1ccc(Cl)cc1Cl`: -3.2%; `S=C(NCCc1ccccc1)NCC1CCCO1` (stereo not drawn): -0.7%; `Nc1nnnn1CC(=O)N/N=C/c1ccc(-c2cccc(Cl)c2)o1`: -2.3%. The figure for `COc1cccc(C(=O)Oc2cc(C)[nH]c(=O)c2[N+](=O)[O-])c1` is -4.1%; for `C/C(=N\NC(=O)c1ccc(NS(=O)(=O)c2cccs2)cc1)c1ccc2ccccc2c1` it is -2.7%. `COc1ccc([N+](=O)[O-])cc1NC(=O)CC1SC(=Nc2cccc(C)c2C)N(/N=C(\C)c2ccc(C)cc2)C1=O` (stereo not drawn): the inhibition was -3.9%. On to `COc1ccc(C/C(N)=N/OC(=O)c2ccco2)cc1OC`, for which the inhibition is -4.3%.

Take `CCCCN(C)CCNC(=O)CSCc1ccc(C)cc1`: the inhibition is -5.4%.

Take `C=CCNc1scc(-c2ccccc2)[n+]1CC=C`: the inhibition was -7.7%. As to `COC(=O)C(C(=O)Nc1cccc(Cl)c1C)C1CCCC1` (stereo not drawn), the inhibition is -6.6%. For `CCOc1ccc(NC(=O)CSc2ncnc3c2sc2ccccc23)cc1`, the inhibition is -1.9%. With `O=C(COc1cc(Cl)c(Cl)cc1Cl)NC(=O)NC1CCCC1`, the inhibition is 0.7%. Next, `COCCCNC(=O)CNC(=S)N(Cc1cc(OC)c(OC)c(OC)c1)C1CCCC1`: -4.1%. On to `O=C(Oc1c(-c2ccco2)oc2ccccc2c1=O)c1cccnc1`, for which the inhibition is -3.4%. On to `Cc1ccc(NC(=O)CSCC(=O)NC2CCCCC2)cc1`, for which the inhibition was -0.6%. Take `C=CCn1c(SCCOc2ccc(OC)cc2)nnc1C(NC(=O)c1ccc(OC)cc1)C(C)C` (stereo not drawn): the inhibition was -3.4%.

As to `O=C1CCC/C(=N\NC(=O)NC2CCCCC2)C1`, the inhibition is 3.6%.

For the molecule `Cc1cccc(NC(=O)c2ccc3nsnc3c2)c1C`, the inhibition is -1.2%.

For `O=C(Nc1cccc(Cl)c1)c1cc([N+](=O)[O-])ccc1N1CCN(CCO)CC1`, the inhibition was 2.5%. Next, `COc1ccc(CCNC(=O)CSc2nc3[nH]ncc3c(=O)n2-c2cccc(C(F)(F)F)c2)cc1OC`: 2.6%. In the case of `C[C@@H](O)c1nc2ccccc2n1N`, the inhibition is -1.1%.

As for `COc1ccc(Cl)cc1N(CC(=O)N1CCCCC1)S(C)(=O)=O`, the inhibition is -2.8%. With `Cc1cccc(C(=O)OCC(=O)Nc2sc3c(c2C#N)CCC3)c1`, the inhibition was 5.2%. Take `CCOc1ccc(NS(=O)(=O)c2cc(C)c(C)cc2C)cc1`: the inhibition was -1.7%. Turning to `O=C(Nc1ccccc1C(=O)N1CCOCC1)c1ccc(Cl)cc1`, the inhibition was -6.3%. Next, `COc1ccc(NC(=O)CN(Cc2ccccc2)S(C)(=O)=O)cc1OC`: -3.6%; `Cc1ccc(CSCC(N)C(=O)O)cc1` (stereo not drawn): 0.6%. For the molecule `CCN(C(=O)CSc1nc2ccccc2n1CC)C1CCS(=O)(=O)C1` (stereo not drawn), the inhibition was -1.3%.

In the case of `CCn1c(SCC(=O)Nc2nc(C)cs2)nnc1C(C)NC(=O)c1ccccc1` (stereo not drawn), the inhibition is -5.3%. Next, `Cc1ccccc1CSCCNC(=O)c1ccc(N(C)S(=O)(=O)c2ccccc2)cc1`: -8.8%. In the case of `CC(C)Oc1ccc(Cc2n[nH]c(=S)n2Cc2ccccc2)cc1Cl`, the inhibition is -3.4%.

Turning to `CCOC(=O)c1ccccc1N1C(=O)C2Sc3[nH]c(=O)sc3C(/C=C/c3ccccc3)C2C1=O` (stereo not drawn), the inhibition was 4.9%. For `CCOc1ccc(C(c2c(C)[nH][nH]c2=O)c2c(C)[nH][nH]c2=O)cc1OCC`, the inhibition is 71.4% (active). For the molecule `Cc1[nH]c2ccccc2c1C(=O)COC(=O)c1c(-c2ccccc2)noc1C`, the inhibition is -2.1%. In the case of `CC(=O)c1c(C)[nH]c(C(=O)OCC(=O)Nc2sc3c(c2C#N)CCCC3)c1C`, the inhibition is 50.6% (active). In the case of `Cc1cc(C)c(NC(=O)c2oc3ccccc3c2COc2ccccc2)c(C)c1`, the inhibition is 0.7%.

With `CCOn1c(=O)c(=O)n(O)c2ccccc21`, the inhibition was -6.3%. In the case of `COCCn1c(=NC(=O)c2ccccc2[N+](=O)[O-])sc2cc(S(C)(=O)=O)ccc21`, the inhibition was 3.3%. With `CCn1c(SCC(=O)N/N=C/C=C/c2ccccc2[N+](=O)[O-])nnc1-c1ccccc1`, the inhibition was 1.3%. Regarding `O=C(O)c1ccccc1-c1ccccc1C(=O)NCc1cccnc1`, the inhibition is 3.5%.

On to `Cc1ccsc1C1C(C#N)=C(N)OC2=C1C(=O)CC(C)C2` (stereo not drawn), for which the inhibition is -0.4%. Take `Cc1cccc(NC(=S)Nc2ccc(Cl)c(Cl)c2)c1`: the inhibition is -5.2%. `CN(C)S(=O)(=O)c1ccc(N2CCCC2=O)c([N+](=O)[O-])c1`: the inhibition is -2.1%. Take `CCN1CCN(C(C(=O)NC2CCCC2)c2cc3c(cc2[N+](=O)[O-])OCO3)CC1` (stereo not drawn): the inhibition is -2.4%. Take `CCS(=O)(=O)C1=NSC2=NC(=O)/C(=C\c3cc(C)n(-c4cccc(OC)c4)c3C)C(=N)N21`: the inhibition was 1.7%. Take `Cc1c(NC(=S)Nc2ccccc2)c(=O)n(-c2ccccc2)n1C`: the inhibition is 4.8%.

On to `CC(=O)c1ccc(N2CCN(CC(=O)Nc3ccccc3N3CCOCC3)CC2)cc1`, for which the inhibition was -5.4%.

As for `Cc1ccc(SCCC(=O)NC(C(C)C)C(C)C)cc1`, the inhibition is -0.8%.

Take `O=C(NCc1cccs1)C(=O)NCC1OCCCN1S(=O)(=O)c1ccc(F)cc1` (stereo not drawn): the inhibition was 0.7%. Next, `CC/C(O)=C1\C(=O)CC(C)(C)CC1=NCCc1nc2ccccc2[nH]1`: -0.3%.

In the case of `CCN(CC)CCN(C(=O)c1ccc(N2C(=O)CCC2=O)cc1)c1nc2cc3c(cc2s1)OCO3`, the inhibition is -2.1%. For `COc1ccc(OC)c(S(=O)(=O)NCCC(C)C)c1`, the inhibition is -7.1%. The figure for `C#CCCCc1nc2ccccc2c(=O)n1N` is -3.7%. Regarding `COc1ccccc1Oc1ccc(N/C=C2/CCCC2=O)cc1`, the inhibition was -1.1%.

For the molecule `C(=N\N1CCN(c2ccccn2)CC1)/C1=C(N2CCOCC2)C(=C/c2ccccc2)/CC1`, the inhibition is -0.3%. Consider `Cc1cc(C)n(-c2ccc3nncn3n2)n1`, for which the inhibition is -4%. Next, `COc1ccc(CCc2nnc(CCC(=O)NCc3cnn(-c4ccccc4C)c3)o2)cc1`: 1.5%. As to `Cc1cccc(N2CCN(c3ccc(NC(=O)/C=C\C(=O)O)cc3)CC2)c1`, the inhibition is -4.5%. With `Cc1ccccc1C1=NC(C(F)(F)F)(C(F)(F)F)c2c(n(-c3ccc(F)cc3)c(=O)[nH]c2=O)N1`, the inhibition is -3.5%.

Turning to `CCCCC(CC(C)O)c1n[nH]c(=S)n1-c1ccccc1` (stereo not drawn), the inhibition is 7.9%.

In the case of `CC(=O)N/N=C/c1cc2c(cc1[N+](=O)[O-])OCO2`, the inhibition is 2.5%. `Cc1[nH][nH]c(=O)c1C(c1ccc(-c2ccc(Cl)cc2)o1)c1c(C)[nH][nH]c1=O`: the inhibition is 10.3%. In the case of `CCOC(=O)c1[nH]ncc1CN1CCCC(C(=O)c2ccc(OC)cc2C)C1` (stereo not drawn), the inhibition was -5.9%. Consider `CCOC(=O)c1c(NC(=O)C2CC=CCC2C(=O)O)sc(C)c1CC` (stereo not drawn), for which the inhibition is 2%.

`OC(CN=c1sc2ccccc2n1CC(O)COc1ccccc1)COc1ccccc1` (stereo not drawn): the inhibition is -2%. Consider `O=C(/C(=C/c1cccc(Cl)c1)c1nc2ccccc2[nH]1)c1ccccc1`, for which the inhibition is -1.2%. Turning to `O=C(N/N=C/c1ccc([N+](=O)[O-])cc1)C(=O)N1CCCC1`, the inhibition is 1.8%. On to `CCCCC(CC)CNC(=O)CCCCn1c(=O)[nH]c2ccsc2c1=O` (stereo not drawn), for which the inhibition is -0.9%. Take `Cn1c(=N)n(CC(O)c2cccs2)c2ccccc21` (stereo not drawn): the inhibition is -2%. As for `COc1ccc(Cl)cc1NC(=O)CN(C)Cc1ccc(OC)c(OC)c1`, the inhibition was 2.3%. `COc1ccc(CCNC2=C(Cl)C(=O)N(Cc3ccccc3)C2=O)cc1OC`: the inhibition was 0.7%.

As to `CCn1c(C(C)NC(=O)c2ccc(C)cc2)n[nH]c1=S` (stereo not drawn), the inhibition is -0.4%. On to `O=C(Nc1ccc2c(c1)OCO2)c1sc2cc(Cl)ccc2c1Cl`, for which the inhibition was 0.3%.

Consider `CC(C)(C)n1nc2c(c1NC(=O)c1cc3ccccc3o1)CSC2`, for which the inhibition was -7.4%. On to `CN(C)c1nccc(NCc2ccccc2)c1C#N`, for which the inhibition was 0.6%. Take `CC(CNc1ccc([N+](=O)[O-])c2cccnc12)Nc1c([N+](=O)[O-])cc(C(F)(F)F)cc1[N+](=O)[O-]` (stereo not drawn): the inhibition was 13.7%. Next, `Cc1nnc(SCc2cccc(Cl)c2)n(N)c1=O`: -2.2%; `CCOc1ccc(C(=O)NC(=S)Nc2ccc(N3CCOCC3)c(Cl)c2)cc1[N+](=O)[O-]`: 1.7%. For the molecule `Cc1ccc(OCC(=O)NC(C)c2ccccc2)c([N+](=O)[O-])n1` (stereo not drawn), the inhibition was -1.6%. The figure for `NS(=O)(=O)c1ccc(NC(=O)/C=C/c2ccccc2Cl)cc1` is 6.2%; for `CCNS(=O)(=O)c1ccc(NC(=O)c2cncc(Br)c2)cc1` it is -1%. Take `CCC(C)(C)NC(=O)CN(C(=O)CCC(=O)Nc1cc(C)ccn1)c1ccc2c(c1)OCCO2`: the inhibition was -6%. On to `Cc1ccc(S(=O)(=O)N(C)C)cc1NC(=O)COC(=O)C1COc2ccccc2O1` (stereo not drawn), for which the inhibition was -3.2%. Regarding `COCCn1c(SCC(=O)Nc2ccc3c(c2)CCC3)nc2ccccc2c1=O`, the inhibition is -1.3%.

Turning to `CCc1nnc(NC(=O)CCCSc2nc3ccccc3[nH]2)s1`, the inhibition was -4.4%. The figure for `O=C(/C=C/c1ccccc1Cl)Nc1ccc(S(=O)(=O)Nc2ncccn2)cc1` is -0.8%.

For the molecule `COc1cc(C2OC(c3cc(OC)c(OC)c(OC)c3)C(C)C2C)cc(OC)c1OC` (stereo not drawn), the inhibition is -2.4%. With `Cc1nnc(SC(C(=O)Nc2cc(Cl)cc(Cl)c2)c2ccccc2)[nH]c1=O` (stereo not drawn), the inhibition is 2.4%. `CSCCC(NC(=O)c1cc([N+](=O)[O-])cc([N+](=O)[O-])c1)c1nc2ccccc2[nH]1` (stereo not drawn): the inhibition is -6.8%. For `O=C(NNc1c2ccccc2nc2ccccc12)c1cc2ccccc2cc1O`, the inhibition is 26.1%. The figure for `O=C(C(=O)N1CCc2ccccc2C1)c1c[nH]c2ccccc12` is 40.6%; for `COc1ccc(Cl)cc1NC(=O)[C@@H]1CCCN1C(=O)c1cccs1` it is 1%. As to `CN(C)c1ccc(/C=N/Nc2cc(N3CCOCC3)nc(N3CCOCC3)n2)cc1`, the inhibition was -5.4%. For `O=C(c1cc(Cl)cc(Cl)c1)N1CCC(=O)N(C(COCc2ccccc2)Cc2ccccc2)CC1` (stereo not drawn), the inhibition was -3.9%. Next, `CCN(CC)P(=O)(Nc1ccc(SC(F)F)cc1)c1ccc(N(C)C)cc1NC(=O)c1ccco1` (stereo not drawn): -7.3%; `Cc1no[n+]([O-])c1COc1ccccc1/C=C1\NC(=S)NC1=O`: 0.1%; `CCOC(=O)N/N=C/c1cn(Cc2ccccc2Cl)c2ccccc12`: 0.2%.

Turning to `C/C(=N\NC(=S)NC(C)C)c1ccc(C(C)(C)C)cc1`, the inhibition was 0.4%.

On to `CC(C)(C)C(=O)N1CCC[C@@]1(CO)C(=O)O`, for which the inhibition is 1.3%.

As to `CN(C)c1ccc(/C=N/NC(=O)C(O)c2ccc(Br)cc2)cc1` (stereo not drawn), the inhibition was -1.9%.

Regarding `Cc1ccc([N+](=O)[O-])c(OCCCNCC(C)O)c1` (stereo not drawn), the inhibition is -0.7%. Regarding `O=C(NCCN1C(=O)S/C(=C\c2cccnc2)C1=O)c1cccc(OC(F)F)c1`, the inhibition was -0.3%.

Regarding `Cc1cc(-c2n[nH]c(=S)n2-c2ccc(C)c(C)c2)no1`, the inhibition is -3%.

On to `N#Cc1c(NC(=O)CCCl)sc2c1CCCCC2`, for which the inhibition is 0.1%. Next, `Cc1ccc(C)c(NS(=O)(=O)c2ccc(OCC(=O)NCc3cccnc3)cc2)c1`: 3.1%. For the molecule `O=c1c(-c2ccccc2)coc2cc(O)ccc12`, the inhibition was -6.9%. Turning to `Cc1ccc2[nH]c(=O)c(CN(CC3COCCO3)C(=O)Nc3ccccc3C)cc2c1` (stereo not drawn), the inhibition was -4.6%.

The term inhibition denotes the change of the read-out against control, counted positive when it falls.
